Of roughly 7,900 targets only a part is listed; those with a hit were picked by preference. About 0.6% of all pairs of compound and target were hits.
Experiments:
Test in all cases: log2 fold change, soluble protein after heating vs DMSO (PISA); higher = thermal stabilisation; K562 cells, 10 uM, 30 min; active = over 0.2 and 3.5 SD of the protein, either way, in both replicates (recomputed)
[1] = compound: C1=CC=C(C=C1)[C@H](COC2=CC3=C(C=C2)NC(=O)N3)NC(=O)C4=CC=CN(C4=O)CC5=CC(=C(C=C5)F)F
Procedure, shortened: (§1)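 Soluble protein was quantified by TMTpro 16plex LC-MS/MS after channel sums were equalised. It was obtained as the supernatant after 21,000xg for 90 min from pooled aliquots of K562 cells (2×10^6 cells/mL, 10 μM compound, 30 min) heated for 3 min across 48°C-58°C and extracted in PBS with 0.5% NP-40 at 4°C. Thermal stability values are relative to control samples and come from duplicates. They are given as log2 fold changes.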

[2] = compound: CC1=C2C(=CC=C1)N=C(N(C2=O)C3=CC=CC=C3C)CN4C=NC5=C(N=CN=C54)N
Procedure, shortened: as §1

[3] = compound: Cc1sc2c(c1C)C(c1ccc(Cl)cc1)=N[C@@H](CC(=O)OC(C)(C)C)c1nnc(C)n1-2
Procedure, shortened: as §1

[4] = compound: CC1=C(SC2=C1C(=N[C@H](C3=NN=C(N32)C)CC(=O)N)C4=CC=C(C=C4)Cl)C
Procedure, shortened: as §1

[5] = compound: c1ccc([C@@H]2C[C@H]2NC2CCNCC2)cc1
Procedure, shortened: as §1

Measured: log2 fold change

ARMC8 isoform 6 (UniProt Q8IUR7)
inactive: [1] 0.053 | [2] 0.088

BAP18 isoform 3 (UniProt Q8IXM2)
inactive: [3] 0.041

BRD8 isoform 2 (UniProt Q9H0E9)
inactive: [1] 0.035 | [4] -0.091 | [2] 0.167 | [3] 0.046 | [5] 0.038

BRMS1 (UniProt Q9HCU9)
inactive: [3] -0.011

BDH2 (UniProt Q9BUT1)
UniProt Q9BUT1, sequence (Q9BUT1 whole entry, looked up): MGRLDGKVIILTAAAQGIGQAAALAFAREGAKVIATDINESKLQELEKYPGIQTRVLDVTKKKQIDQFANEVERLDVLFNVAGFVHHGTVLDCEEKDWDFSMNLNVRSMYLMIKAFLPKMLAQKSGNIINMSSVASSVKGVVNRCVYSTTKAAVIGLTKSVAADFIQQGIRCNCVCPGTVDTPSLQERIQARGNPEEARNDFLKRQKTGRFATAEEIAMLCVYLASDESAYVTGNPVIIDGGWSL
inactive: [1] -0.033 | [4] 0.087 | [2] -0.213 | [5] 0.12

AMD1 (UniProt P17707)
UniProt P17707, sequence (P17707 whole entry, looked up): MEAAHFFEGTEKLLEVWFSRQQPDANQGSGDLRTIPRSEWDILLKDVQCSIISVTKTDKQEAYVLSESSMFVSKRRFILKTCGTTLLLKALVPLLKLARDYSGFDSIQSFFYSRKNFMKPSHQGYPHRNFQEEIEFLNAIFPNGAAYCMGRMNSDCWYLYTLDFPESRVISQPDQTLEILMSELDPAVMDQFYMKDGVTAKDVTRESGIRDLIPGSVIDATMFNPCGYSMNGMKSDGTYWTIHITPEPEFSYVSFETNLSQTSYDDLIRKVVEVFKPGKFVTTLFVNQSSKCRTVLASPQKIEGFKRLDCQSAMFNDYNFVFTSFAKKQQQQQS
inactive: [1] -0.021 | [2] 0.168 | [3] -0.164

ABCA4 (UniProt P78363)
UniProt P78363, sequence (P78363 whole entry, looked up): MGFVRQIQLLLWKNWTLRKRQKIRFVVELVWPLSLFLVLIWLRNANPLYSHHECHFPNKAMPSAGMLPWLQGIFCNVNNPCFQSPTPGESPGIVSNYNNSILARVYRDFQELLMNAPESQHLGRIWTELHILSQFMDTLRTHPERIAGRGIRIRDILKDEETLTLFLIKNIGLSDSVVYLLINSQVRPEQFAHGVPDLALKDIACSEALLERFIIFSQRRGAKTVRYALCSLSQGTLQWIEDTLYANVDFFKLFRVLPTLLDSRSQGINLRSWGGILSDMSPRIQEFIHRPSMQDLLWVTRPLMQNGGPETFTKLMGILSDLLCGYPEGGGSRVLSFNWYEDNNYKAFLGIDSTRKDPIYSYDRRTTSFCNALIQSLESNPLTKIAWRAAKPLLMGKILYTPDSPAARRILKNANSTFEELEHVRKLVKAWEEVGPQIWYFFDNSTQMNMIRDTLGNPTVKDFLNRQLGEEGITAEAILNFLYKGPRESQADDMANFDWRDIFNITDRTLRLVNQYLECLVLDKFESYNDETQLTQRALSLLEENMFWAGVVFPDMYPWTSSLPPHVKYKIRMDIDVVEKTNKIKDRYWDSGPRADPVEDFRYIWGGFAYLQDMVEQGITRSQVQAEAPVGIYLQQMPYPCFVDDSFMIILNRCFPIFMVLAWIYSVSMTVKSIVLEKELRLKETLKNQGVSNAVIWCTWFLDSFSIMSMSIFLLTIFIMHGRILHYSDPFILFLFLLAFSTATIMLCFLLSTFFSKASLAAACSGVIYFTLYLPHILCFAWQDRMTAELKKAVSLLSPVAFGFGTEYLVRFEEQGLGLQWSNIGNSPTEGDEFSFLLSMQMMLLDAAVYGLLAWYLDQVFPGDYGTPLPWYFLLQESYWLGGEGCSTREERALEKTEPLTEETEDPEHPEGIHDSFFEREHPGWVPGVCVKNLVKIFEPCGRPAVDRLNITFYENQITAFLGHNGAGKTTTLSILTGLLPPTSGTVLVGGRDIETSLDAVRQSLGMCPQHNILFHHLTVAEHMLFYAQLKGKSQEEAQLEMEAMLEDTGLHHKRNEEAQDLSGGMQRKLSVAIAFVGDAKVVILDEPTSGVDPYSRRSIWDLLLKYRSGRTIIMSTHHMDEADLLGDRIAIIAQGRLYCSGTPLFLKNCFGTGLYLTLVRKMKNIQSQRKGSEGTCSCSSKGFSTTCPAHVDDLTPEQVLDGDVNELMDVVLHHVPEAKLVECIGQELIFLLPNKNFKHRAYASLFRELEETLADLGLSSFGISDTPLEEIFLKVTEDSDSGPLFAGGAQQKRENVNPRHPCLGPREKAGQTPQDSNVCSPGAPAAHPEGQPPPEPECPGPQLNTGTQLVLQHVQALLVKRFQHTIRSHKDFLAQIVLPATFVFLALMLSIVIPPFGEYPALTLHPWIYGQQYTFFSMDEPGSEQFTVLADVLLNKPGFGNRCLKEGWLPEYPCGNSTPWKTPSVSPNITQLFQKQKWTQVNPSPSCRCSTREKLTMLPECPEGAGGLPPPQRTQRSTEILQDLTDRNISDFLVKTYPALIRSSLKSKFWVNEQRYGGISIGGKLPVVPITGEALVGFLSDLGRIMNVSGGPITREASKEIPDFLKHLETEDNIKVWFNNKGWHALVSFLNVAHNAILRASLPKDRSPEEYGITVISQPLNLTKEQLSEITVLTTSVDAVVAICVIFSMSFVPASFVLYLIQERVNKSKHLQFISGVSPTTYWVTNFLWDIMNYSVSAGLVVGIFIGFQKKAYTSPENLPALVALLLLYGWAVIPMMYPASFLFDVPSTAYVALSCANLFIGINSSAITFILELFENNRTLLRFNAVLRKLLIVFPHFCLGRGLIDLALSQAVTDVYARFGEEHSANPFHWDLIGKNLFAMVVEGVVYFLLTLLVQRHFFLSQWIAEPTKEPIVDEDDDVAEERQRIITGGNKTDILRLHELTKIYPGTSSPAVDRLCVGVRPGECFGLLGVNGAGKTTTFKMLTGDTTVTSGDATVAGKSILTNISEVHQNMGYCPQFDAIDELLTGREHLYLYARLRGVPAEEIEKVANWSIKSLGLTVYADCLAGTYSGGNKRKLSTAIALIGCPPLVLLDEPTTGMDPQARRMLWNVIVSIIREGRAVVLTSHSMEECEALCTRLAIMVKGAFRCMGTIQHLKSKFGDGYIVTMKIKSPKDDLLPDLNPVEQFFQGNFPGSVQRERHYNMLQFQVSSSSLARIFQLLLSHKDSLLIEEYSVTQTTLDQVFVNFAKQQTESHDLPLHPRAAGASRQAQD
inactive: [1] 0.174 | [4] 0.297 | [3] 0.03 | [5] -0.128

AGAP3 isoform 4 (UniProt Q96P47)
inactive: [1] -0.08 | [4] -0.023 | [3] -0.006 | [5] 0.05

ACVR1 (UniProt Q04771)
UniProt Q04771, sequence (Q04771 whole entry, looked up): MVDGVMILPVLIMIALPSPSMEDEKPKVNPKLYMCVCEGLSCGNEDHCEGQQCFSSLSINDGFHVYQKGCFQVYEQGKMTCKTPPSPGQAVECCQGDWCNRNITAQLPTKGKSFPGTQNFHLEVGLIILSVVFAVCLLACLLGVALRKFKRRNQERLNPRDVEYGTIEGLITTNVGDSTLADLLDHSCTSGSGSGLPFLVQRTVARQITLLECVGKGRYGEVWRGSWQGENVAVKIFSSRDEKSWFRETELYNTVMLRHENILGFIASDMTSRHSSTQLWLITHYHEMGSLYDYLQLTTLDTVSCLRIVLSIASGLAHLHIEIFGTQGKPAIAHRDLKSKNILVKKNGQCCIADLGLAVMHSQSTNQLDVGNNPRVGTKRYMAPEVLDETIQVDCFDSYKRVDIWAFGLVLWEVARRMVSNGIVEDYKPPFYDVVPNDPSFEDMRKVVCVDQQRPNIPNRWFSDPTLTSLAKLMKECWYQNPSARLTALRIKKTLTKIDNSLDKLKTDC
inactive: [4] 0.061 | [2] 0.041 | [3] -0.218 | [5] 0.072

ADPRH (UniProt P54922)
inactive: [1] -0.035 | [2] 0.344 | [3] -0.121

ADD1 isoform 4 (UniProt P35611)
inactive: [1] -0.03 | [4] 0.04 | [5] 0.217

ADD3 (UniProt Q9UEY8)
inactive: [1] 0.019 | [4] 0.034 | [2] 0.023 | [3] -0.002 | [5] 0.029

AKNA (UniProt Q7Z591)
inactive: [4] 0.071 | [5] 0.206

AP4S1 (UniProt Q9Y587)
UniProt Q9Y587, sequence (Q9Y587 whole entry, looked up): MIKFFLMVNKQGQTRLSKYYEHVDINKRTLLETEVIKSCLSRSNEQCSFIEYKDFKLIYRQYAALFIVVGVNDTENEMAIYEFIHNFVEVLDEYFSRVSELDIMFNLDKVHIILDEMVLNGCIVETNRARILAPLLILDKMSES
inactive: [1] -0.077 | [4] 0.133 | [2] 0.069 | [5] 0

ATP6V0A1 isoform 3 (UniProt Q93050)
UniProt Q93050, sequence (Q93050 whole entry, looked up): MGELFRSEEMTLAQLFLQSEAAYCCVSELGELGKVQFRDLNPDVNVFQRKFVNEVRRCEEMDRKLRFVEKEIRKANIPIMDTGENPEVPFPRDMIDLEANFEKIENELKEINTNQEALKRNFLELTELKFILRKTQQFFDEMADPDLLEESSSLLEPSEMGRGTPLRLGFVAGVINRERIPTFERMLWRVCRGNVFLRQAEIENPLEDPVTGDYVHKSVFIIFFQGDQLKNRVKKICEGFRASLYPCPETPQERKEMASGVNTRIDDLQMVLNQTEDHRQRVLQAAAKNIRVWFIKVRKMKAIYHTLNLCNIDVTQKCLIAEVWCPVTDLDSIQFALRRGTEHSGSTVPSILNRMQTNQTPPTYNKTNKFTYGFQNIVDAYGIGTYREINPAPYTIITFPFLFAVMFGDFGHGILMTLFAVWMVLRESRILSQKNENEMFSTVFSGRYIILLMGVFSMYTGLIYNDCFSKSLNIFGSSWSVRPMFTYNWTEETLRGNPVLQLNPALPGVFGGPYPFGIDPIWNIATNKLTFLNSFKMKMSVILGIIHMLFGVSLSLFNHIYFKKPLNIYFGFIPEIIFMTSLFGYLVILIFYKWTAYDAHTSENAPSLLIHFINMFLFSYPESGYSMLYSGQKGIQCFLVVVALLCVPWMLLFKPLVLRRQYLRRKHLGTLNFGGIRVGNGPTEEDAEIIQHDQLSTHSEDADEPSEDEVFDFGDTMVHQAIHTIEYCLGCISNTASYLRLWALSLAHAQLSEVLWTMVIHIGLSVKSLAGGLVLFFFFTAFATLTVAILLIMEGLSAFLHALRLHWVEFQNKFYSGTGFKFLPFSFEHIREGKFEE
inactive: [1] 0.115 | [4] -0.07 | [2] 0.005 | [3] -0.07 | [5] -0.149

AP2S1 (UniProt M0QZ21)
inactive: [3] -0.014

AARSD1 (UniProt Q9BTE6)
UniProt Q9BTE6, sequence (Q9BTE6 whole entry, looked up): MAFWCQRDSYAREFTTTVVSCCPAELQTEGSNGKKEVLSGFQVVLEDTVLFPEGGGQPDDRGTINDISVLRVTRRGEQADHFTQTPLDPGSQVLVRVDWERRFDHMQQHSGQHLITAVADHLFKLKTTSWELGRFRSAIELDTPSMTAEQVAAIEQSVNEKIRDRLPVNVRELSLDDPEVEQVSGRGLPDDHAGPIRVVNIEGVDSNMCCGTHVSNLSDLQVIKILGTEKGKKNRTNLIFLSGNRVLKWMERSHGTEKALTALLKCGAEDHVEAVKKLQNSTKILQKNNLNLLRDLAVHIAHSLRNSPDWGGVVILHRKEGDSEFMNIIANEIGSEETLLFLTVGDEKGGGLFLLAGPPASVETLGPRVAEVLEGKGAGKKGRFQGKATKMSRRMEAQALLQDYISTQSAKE
inactive: [1] -0.081 | [4] -0.267 | [5] -0.068

BAD (UniProt Q92934)
UniProt Q92934, sequence (Q92934 whole entry, looked up): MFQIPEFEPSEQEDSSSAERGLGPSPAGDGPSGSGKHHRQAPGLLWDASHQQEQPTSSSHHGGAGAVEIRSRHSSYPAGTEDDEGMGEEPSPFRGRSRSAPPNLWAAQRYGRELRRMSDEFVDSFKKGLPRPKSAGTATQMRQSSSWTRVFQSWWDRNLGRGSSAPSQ
inactive: [1] -0.001 | [4] -0.042 | [2] -0.086 | [5] 0.032

ASB6 (UniProt Q9NWX5)
inactive: [1] -0.065 | [2] 0.178

ACTBL2 (UniProt Q562R1)
inactive: [1] -0.444 | [2] -0.201

AFDN isoform 5 (UniProt P55196)
inactive: [1] -0.04 | [4] 0.055 | [2] 0.069 | [3] -0.018 | [5] -0.023

BAIAP2 isoform 4 (UniProt Q9UQB8)
inactive: [4] 0.029 | [3] -0.206 | [5] 0.151

APAF1 (UniProt O14727)
inactive: [4] 0.031 | [2] 0.112 | [5] 0.055

ACTR3B (UniProt Q9P1U1)
inactive: [2] -0.002 | [3] 0.173

From the supplement of paper PMC10849652
